Data from PubChem BioAssay (NCI).
Values joined by “and” are separate entries in the source; they are usually repeats but may differ in a detail not shown here. Equal entries are not always repeated. This is part of a sample that, as a whole, favours compounds with a hit. Of some 83,000 tested, about 20% had one in any assay.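 Results are percent growth after 48 hours of single-concentration exposure. 100 means growth as in untreated cells, lower positive values show inhibition; negative values down to -100 show cell death.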 Active and inactive are the calls of the source. Rule for the calls: active = growth percent below 10; inactive = the rest.

Tested on: MDA-MB-468 breast
Test: NCI-60 one-dose screen, 48 h (100 = growth as untreated, 0 = no growth, -100 = all killed)
Settings: 10 µM unless noted

Question: Which growth does the source give for `C=CC[Se]C(=O)Cc1c(C)n(C(=O)c2ccc(Cl)cc2)c2ccc(OC)cc12` here?
Answer: The growth was -37.5% (active).

Question: For `CC(=O)c1ccc2oc(=O)n(Cc3ccc(C#N)cc3)c(=O)c2c1`, which growth is on record?
Answer: The growth was 108% (inactive).

Question: `COc1cc(NC(=O)COc2ccccc2)c(C(N)=O)cc1OC` was tested. Which growth did it give?
Answer: Its growth is 17.7% (inactive).

Question: Which growth does the source give for `O=[N+]([O-])c1cnc(Sc2ccncn2)c([N+](=O)[O-])c1` here?
Answer: The growth was -44.4% (active).

Question: For `COC(=O)c1cccnc1`, which growth is on record?
Answer: The growth was 97.7% (inactive).

Question: How did the growth turn out when `COc1ccc(CCn2cnn3c(=O)c4ccccc4nc3c2=O)cc1OC` was run?
Answer: Its growth is 93.5% (inactive) and 94.3% (inactive).

Question: How did the growth turn out when `O=S(=O)(NCCCNc1nccc(-c2[nH]c(-c3ccccc3)nc2-c2ccc(F)c(O)c2)n1)c1cccc(F)c1` was run?
Answer: Its growth is 66.5% (inactive).

Question: How did the growth turn out when `O=c1[nH]nc(-c2ccc(Br)cc2)c2sc(NC(=S)Nc3ccc(Cl)cc3)nc12` was run?
Answer: Its growth is 110% (inactive).

Question: `O=C1NC(=O)c2c1c1c3ccccc3ccc1c1[nH]c3ccccc3c21` was tested. Which growth did it give?
Answer: Its growth is 7.32% (active).

Question: `Nc1c(C(=O)c2ccc(F)cc2)sc2nc3c(cc12)CCCC3` was tested. Which growth did it give?
Answer: Its growth is 59.9% (inactive).

Question: `COc1cc(C2CC(c3cccc(Nc4ccnc5cc(Cl)ccc45)c3)=NN2c2ccccc2)cc(OC)c1OC` (stereo not given) was tested. Which growth did it give?
Answer: Its growth is 82.1% (inactive).

Question: How did the growth turn out when `CC(C)(C)n1cc(-c2ccnc(NCCCNS(=O)(=O)c3ccc(C(F)(F)F)cc3)c2)c(-c2cccc(O)c2)n1` was run?
Answer: The growth was 11.8% (inactive).

Question: `CN(C)c1ccc(C(=N)c2ccc(N(C)C)cc2)cc1` was tested. Which growth did it give?
Answer: The growth was -45.5% (active) and -18.9% (active).

Question: With `CC(c1ccccc1)N1C(=O)C(C2SC(=S)N(C(C)c3ccccc3)C2=O)SC1=S` (stereo not given) as the molecule, how does the growth read?
Answer: The growth was 44.2% (inactive).

Question: For `CCCCCCCCN(CCCCCCCC)CCCCCCNc1cc(OC)cc2cccnc12`, which growth is on record?
Answer: The growth was 68.2% (inactive).

Question: With `COCCNc1ccc2c3c(cccc13)C(=O)N(CCN(C)C)C2=O` as the molecule, how does the growth read?
Answer: The growth was 45.2% (inactive).

Question: `COc1cc2c(c(OC)c1OC)CCC(c1cccc(C(=O)Nc3ccc(Br)cc3)c1)O2` (stereo not given) was tested. Which growth did it give?
Answer: The growth was 38.2% (inactive).

Question: `Nc1c(C(=O)Nc2ccncc2)sc2nc3c(cc12)CCCCCC3` was tested. Which growth did it give?
Answer: Its growth is 87.8% (inactive).

Question: For `COc1ccc2[nH]cc(-c3nc(-c4cn(C)c5c(Cl)nccc45)cs3)c2c1`, which growth is on record?
Answer: The growth was 18.1% (inactive).

Question: How did the growth turn out when `Nc1cc(N)ncn1` was run?
Answer: Its growth is 101% (inactive).

Question: `CC1(C)C(=O)/C(=C\c2ccco2)C[C@]2(C)[C@H]3CC=C4[C@@H]5C[C@](C)(C(=O)O)CC[C@]5(C)CC[C@@]4(C)[C@]3(C)CC[C@@H]12` was tested. Which growth did it give?
Answer: The growth was -47.2% [100 µM] (active).

Question: `CCOC(=O)c1c(Cl)c2c(n1Cc1ccccc1)-c1oncc1CCC2` was tested. Which growth did it give?
Answer: Its growth is 56% (inactive).

Question: Which growth does the source give for `CC[N+](CC)(CCOCCOCC[N+](CC)(CC)Cc1ccc([N+](=O)[O-])cc1)Cc1ccc([N+](=O)[O-])cc1` here?
Answer: The growth was 97.9% (inactive).

Question: For `O=C(NCCCN1CCN(CCCNC(=O)C2CCCCC2)CC1)C1CCCCC1`, which growth is on record?
Answer: The growth was 110% (inactive).

Question: With `COc1cc(NCCCN=C(N)NC(N)=NC(C)C)c2ncccc2c1` as the molecule, how does the growth read?
Answer: The growth was -34.2% (active).

Question: For `CCC#CC[C@H]1C/C=C2/C(=O)C=C[C@@H]2C/C=C\CCCC(=O)O1`, which growth is on record?
Answer: Its growth is -3.46% (active).

Question: `COc1cccc(-c2nc3sccn3c2-c2ccnc(NCCN3CCCN(C)S3(=O)=O)n2)c1` was tested. Which growth did it give?
Answer: Its growth is 75.6% (inactive).

Question: With `Oc1ccccc1/C=N\NC(=S)N/N=C/c1ccccc1O` as the molecule, how does the growth read?
Answer: The growth was 32.2% (inactive) and 11.3% (inactive).

Question: For `COc1ccc(C2=NNC(c3sc(Cl)nc3Cl)C2)cc1` (stereo not given), which growth is on record?
Answer: The growth was 70% (inactive).

Question: Which growth does the source give for `COc1cc2c(cc1O)CC[C@@H]1[C@@H]2CC[C@]2(C)[C@@H](NCCN(C)C)CC[C@@H]12` here?
Answer: Its growth is -85.1% (active).

Question: For `Cc1cc(C)n(Cc2cc(C(C)(C)C)cc(C(C)(C)C)c2)c(=O)c1C#N`, which growth is on record?
Answer: Its growth is 97.4% (inactive).

Question: With `O=c1c2cc(Cl)ccc2oc2ccc(OCCCCCN3CCCCCC3)cc12` as the molecule, how does the growth read?
Answer: Its growth is 74.1% (inactive).

Question: How did the growth turn out when `CCN(Cc1ccccc1)c1ccc(C=O)cc1` was run?
Answer: Its growth is 62.9% (inactive).

Question: How did the growth turn out when `COc1cc2nnn3c4ncccc4c(N=O)c3c2cc1OC` was run?
Answer: Its growth is -50.9% (active).

Question: Which growth does the source give for `COc1ccccc1OCC(=O)N1CCCCCC1` here?
Answer: Its growth is 97.1% (inactive).

Question: How did the growth turn out when `COc1cc(CNC(=O)Cc2ccccc2)ccc1OCc1cn(-c2ccc(F)cc2)nn1` was run?
Answer: The growth was 99.8% (inactive).

Question: Which growth does the source give for `CCCCCCCCn1cc(C2=C(c3coc4ccc(OC)cc34)C(=O)NC2=O)c2ccccc21` here?
Answer: The growth was 103% (inactive).

Question: With `O=S(=O)(NCCCNc1nccc(-c2c(-c3ccc(F)c(O)c3)nc3sccn23)n1)c1ccc(F)cc1` as the molecule, how does the growth read?
Answer: Its growth is -0.153% (active).

Question: How did the growth turn out when `C=C(C)[C@@H]1CC[C@]2(C(=O)OC)CC[C@]3(C)[C@H](CC[C@@H]4[C@@](C)(CCc5nn[nH]n5)[C@H](C(=C)C)CC[C@]43C)[C@@H]12` was run?
Answer: Its growth is -7.51% [100 µM] (active).

Question: With `COc1ccc(C2CC(c3ccc4ccccc4c3)=NN2c2nc(O)c(C3=c4cc(Cl)ccc4=NC3=O)s2)cc1` (stereo not given) as the molecule, how does the growth read?
Answer: The growth was -73.9% (active).
